This passage reports binding signal results from article PMC4081100, “A DNA-binding-site landscape and regulatory network analysis for NAC transcription factors in Arabidopsis thaliana”.

Test in all cases: universal protein binding microarray (PBM); transcription factors of Arabidopsis thaliana; high values mean tight binding
Settings in all cases: protein: recombinant; tags: GST; chain copies: 2; dsDNA, one strand shown

One experiment has as its target T1, GST-ANAC092(1-176) (Arabidopsis thaliana, UniProt Q9FKA0 1-176).
T1 sequence: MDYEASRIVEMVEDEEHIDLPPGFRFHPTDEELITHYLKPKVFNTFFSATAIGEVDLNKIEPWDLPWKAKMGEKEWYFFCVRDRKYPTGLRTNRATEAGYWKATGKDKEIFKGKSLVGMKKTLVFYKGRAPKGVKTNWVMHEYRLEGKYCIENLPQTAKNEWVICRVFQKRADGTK
The method, boiled down:
(§1)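 Binding is expressed as the normalised enrichment score (E-score). Proteins carrying a GST tag, whether NAC-domain, full-length or DNA-binding-domain forms, were induced in cells, and zinc acetate was added for zinc-finger proteins. After purification on glutathione–Sepharose 4B and quantification by A280 or anti-GST western blot, each was applied in duplicate at 200 to 500 nM final to custom all-10-mer Agilent 4 × 180K arrays made double-stranded by primer extension. Gapped and ungapped 8-mers were scored.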

Another experiment concerns the target T2, GST-ANAC019 NAC domain (Arabidopsis thaliana, UniProt Q9C932 14-162).
T2 sequence: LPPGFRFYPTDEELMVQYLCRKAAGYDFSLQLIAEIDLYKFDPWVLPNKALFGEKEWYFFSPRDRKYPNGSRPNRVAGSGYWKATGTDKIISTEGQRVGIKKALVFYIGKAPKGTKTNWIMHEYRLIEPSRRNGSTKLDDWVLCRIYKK
In a few lines:
as §1

The target in the next experiment is T3, GST-ANAC055(1-171) (Arabidopsis thaliana, UniProt Q9LDY8 1-171).
T3 sequence: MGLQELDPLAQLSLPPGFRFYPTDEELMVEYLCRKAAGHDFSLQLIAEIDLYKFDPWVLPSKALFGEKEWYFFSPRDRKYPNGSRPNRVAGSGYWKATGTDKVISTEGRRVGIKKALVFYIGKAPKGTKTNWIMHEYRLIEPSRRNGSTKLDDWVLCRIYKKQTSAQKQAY
In a few lines: as §1

The target in a further experiment is T4, GST-ATAF1 NAC domain (Arabidopsis thaliana, UniProt Q39013 7-158).
T4 sequence: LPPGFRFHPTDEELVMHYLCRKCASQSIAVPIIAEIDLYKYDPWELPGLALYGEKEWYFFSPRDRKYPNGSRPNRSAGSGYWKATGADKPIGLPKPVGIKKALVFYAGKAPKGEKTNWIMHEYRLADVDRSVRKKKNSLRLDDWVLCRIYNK
The method, boiled down: as §1

In experiment [1] the target is T5, GST-ANAC092(1-285) full length (Arabidopsis thaliana, UniProt Q9FKA0 1-285).
T5 sequence: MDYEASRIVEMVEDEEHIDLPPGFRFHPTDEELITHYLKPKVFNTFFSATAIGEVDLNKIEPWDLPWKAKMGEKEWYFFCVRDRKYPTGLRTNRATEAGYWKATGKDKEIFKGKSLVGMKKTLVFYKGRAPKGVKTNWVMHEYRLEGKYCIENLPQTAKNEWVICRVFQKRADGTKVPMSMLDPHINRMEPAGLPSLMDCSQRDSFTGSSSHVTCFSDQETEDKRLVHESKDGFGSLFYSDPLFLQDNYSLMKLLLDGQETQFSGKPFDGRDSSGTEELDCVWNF
In a few lines:
as §1

Another experiment concerns the target T6, GST-NAP(1-166) (Arabidopsis thaliana, UniProt O49255 1-166).
T6 sequence: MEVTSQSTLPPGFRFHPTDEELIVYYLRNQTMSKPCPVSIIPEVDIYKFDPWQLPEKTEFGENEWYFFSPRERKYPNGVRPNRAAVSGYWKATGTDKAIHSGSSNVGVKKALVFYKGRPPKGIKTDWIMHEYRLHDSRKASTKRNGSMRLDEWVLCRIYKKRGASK
The method, boiled down:
as §1

A further experiment deals with T7, GST-NST2(1-184) (Arabidopsis thaliana, UniProt Q9M274 1-184).
T7 sequence: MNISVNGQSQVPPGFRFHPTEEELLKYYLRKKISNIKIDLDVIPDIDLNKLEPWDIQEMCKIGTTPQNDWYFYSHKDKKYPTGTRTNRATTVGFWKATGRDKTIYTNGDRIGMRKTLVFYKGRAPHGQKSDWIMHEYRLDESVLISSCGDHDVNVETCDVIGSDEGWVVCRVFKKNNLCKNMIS
The method, boiled down:
as §1

The target of another experiment is T8, GST-NTL8 NAC domain (Arabidopsis thaliana, UniProt Q9XIN7 14-156).
T8 sequence: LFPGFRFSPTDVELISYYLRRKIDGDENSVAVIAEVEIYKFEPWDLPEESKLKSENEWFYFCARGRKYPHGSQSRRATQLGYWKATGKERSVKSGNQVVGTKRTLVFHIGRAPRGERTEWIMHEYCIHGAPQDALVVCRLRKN
The method, boiled down: as §1

The target of another experiment is T9, GST-SND1(1-203) (Arabidopsis thaliana, UniProt Q9LPI7 1-203).
T9 sequence: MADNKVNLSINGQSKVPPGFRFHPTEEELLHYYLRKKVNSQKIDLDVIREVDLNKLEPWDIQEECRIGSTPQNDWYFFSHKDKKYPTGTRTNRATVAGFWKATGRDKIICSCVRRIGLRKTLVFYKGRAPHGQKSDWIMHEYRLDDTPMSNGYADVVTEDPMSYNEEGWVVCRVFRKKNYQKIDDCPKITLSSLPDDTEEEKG
The method, boiled down:
as §1

Another experiment deals with T10, GST-VND3 NAC domain (Arabidopsis thaliana, UniProt Q9FH59 12-162).
T10 sequence: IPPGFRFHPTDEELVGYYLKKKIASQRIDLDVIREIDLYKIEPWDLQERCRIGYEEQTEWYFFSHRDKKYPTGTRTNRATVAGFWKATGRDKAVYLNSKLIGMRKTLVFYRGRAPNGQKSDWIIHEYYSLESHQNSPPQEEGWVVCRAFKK
The method, boiled down:
as §1

The target in the next experiment is T11, GST-VND7 NAC domain (Arabidopsis thaliana, UniProt Q9C8W9 9-158).
T11 sequence: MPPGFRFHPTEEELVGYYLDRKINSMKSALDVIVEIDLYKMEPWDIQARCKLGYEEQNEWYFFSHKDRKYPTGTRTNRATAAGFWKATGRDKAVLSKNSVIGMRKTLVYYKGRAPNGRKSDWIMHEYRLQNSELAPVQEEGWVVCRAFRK
In a few lines: as §1

Turning to GCACGTAA, the binding signal was 0.461 E-score with GST-ANAC092(1-176); 0.478 E-score with GST-ANAC019 NAC domain; 0.433 E-score with GST-ANAC055(1-171); 0.381 E-score with GST-ATAF1 NAC domain; 0.467 E-score in experiment [1]; 0.427 E-score with GST-NAP(1-166). Moreover, the binding signal came out at 0.218 E-score with GST-NST2(1-184); 0.189 E-score with GST-NTL8 NAC domain; 0.225 E-score with GST-SND1(1-203); 0.454 E-score with GST-VND3 NAC domain; 0.454 E-score with GST-VND7 NAC domain.

For TGCGTAAA, the binding signal in the experiment with GST-ANAC092(1-176) was 0.396 E-score; in the experiment with GST-ANAC019 NAC domain, 0.205 E-score; in the experiment with GST-ANAC055(1-171), 0.131 E-score; with GST-ATAF1 NAC domain, 0.216 E-score; in experiment [1], 0.386 E-score; with GST-NAP(1-166) it was 0.162 E-score. The binding signal stood at 0.291 E-score with GST-NST2(1-184); 0.0652 E-score with GST-NTL8 NAC domain; 0.447 E-score in the experiment with GST-SND1(1-203); 0.26 E-score with GST-VND3 NAC domain; 0.244 E-score in the experiment with GST-VND7 NAC domain.

On to GACACGCA, for which the binding signal in the experiment with GST-ANAC092(1-176) stood at 0.43 E-score; in the experiment with GST-ANAC019 NAC domain, 0.358 E-score; with GST-ANAC055(1-171) it was 0.275 E-score; with GST-ATAF1 NAC domain, 0.304 E-score; in [1], 0.455 E-score; with GST-NAP(1-166) it was 0.283 E-score. Also, the binding signal in the experiment with GST-NST2(1-184) is 0.0949 E-score; with GST-NTL8 NAC domain, 0.0711 E-score; with GST-SND1(1-203), 0.242 E-score; with GST-VND3 NAC domain it was 0.208 E-score; in the experiment with GST-VND7 NAC domain, 0.318 E-score.

On to ACGGAACT, for which the binding signal with GST-ANAC092(1-176) came out at 0.292 E-score; with GST-ANAC019 NAC domain, 0.468 E-score; with GST-ANAC055(1-171), 0.438 E-score; with GST-ATAF1 NAC domain it was 0.392 E-score; in experiment [1], 0.277 E-score; with GST-NAP(1-166), 0.452 E-score. Also, the binding signal amounted to 0.159 E-score with GST-NST2(1-184); 0.109 E-score with GST-NTL8 NAC domain; 0.178 E-score with GST-SND1(1-203); 0.417 E-score with GST-VND3 NAC domain; 0.445 E-score with GST-VND7 NAC domain.

On to ACGCAACG, for which the binding signal with GST-ANAC092(1-176) is 0.46 E-score; with GST-ANAC019 NAC domain, 0.327 E-score; with GST-ANAC055(1-171), 0.23 E-score; with GST-ATAF1 NAC domain, 0.27 E-score; in experiment [1], 0.463 E-score; in the experiment with GST-NAP(1-166), 0.387 E-score. The binding signal in the experiment with GST-NST2(1-184) was 0.3 E-score; with GST-NTL8 NAC domain it was 0.113 E-score; with GST-SND1(1-203) it was 0.461 E-score; with GST-VND3 NAC domain it was 0.278 E-score; in the experiment with GST-VND7 NAC domain, 0.316 E-score.

Consider TGCGTACA, for which the binding signal was determined as 0.372 E-score in the experiment with GST-ANAC092(1-176); 0.307 E-score with GST-ANAC019 NAC domain; 0.288 E-score with GST-ANAC055(1-171); 0.272 E-score with GST-ATAF1 NAC domain; 0.437 E-score in [1]; 0.289 E-score with GST-NAP(1-166). The binding signal worked out at 0.279 E-score with GST-NST2(1-184); 0.0577 E-score with GST-NTL8 NAC domain; 0.393 E-score in the experiment with GST-SND1(1-203); 0.305 E-score in the experiment with GST-VND3 NAC domain; 0.281 E-score with GST-VND7 NAC domain.

On to ACACGGCA, for which the binding signal worked out at 0.481 E-score in the experiment with GST-ANAC092(1-176); 0.485 E-score with GST-ANAC019 NAC domain; 0.479 E-score with GST-ANAC055(1-171); 0.446 E-score in the experiment with GST-ATAF1 NAC domain; 0.481 E-score in [1]; 0.457 E-score with GST-NAP(1-166). Further, the binding signal with GST-NST2(1-184) was 0.245 E-score; in the experiment with GST-NTL8 NAC domain, 0.0652 E-score; in the experiment with GST-SND1(1-203), 0.148 E-score; in the experiment with GST-VND3 NAC domain it was 0.463 E-score; with GST-VND7 NAC domain it was 0.481 E-score.
